From publication PMC4336329 (PLoS ONE, 2015)
The campaign covered roughly 310,000 compounds. About 14,000 (4.5%) showed an effect of 50% or more. Effects have a minus sign here. The sample as a whole holds a higher share of strong results than the screen did.

These compounds were tested against human ether-à-go-go-related gene (hERG) potassium channel (human, UniProt Q12809) (assay: primary screen, population patch clamp on CHO cells stably expressing hERG; higher = less effect of the substance).
human ether-à-go-go-related gene (hERG) potassium channel, sequence (Q12809 whole entry, looked up): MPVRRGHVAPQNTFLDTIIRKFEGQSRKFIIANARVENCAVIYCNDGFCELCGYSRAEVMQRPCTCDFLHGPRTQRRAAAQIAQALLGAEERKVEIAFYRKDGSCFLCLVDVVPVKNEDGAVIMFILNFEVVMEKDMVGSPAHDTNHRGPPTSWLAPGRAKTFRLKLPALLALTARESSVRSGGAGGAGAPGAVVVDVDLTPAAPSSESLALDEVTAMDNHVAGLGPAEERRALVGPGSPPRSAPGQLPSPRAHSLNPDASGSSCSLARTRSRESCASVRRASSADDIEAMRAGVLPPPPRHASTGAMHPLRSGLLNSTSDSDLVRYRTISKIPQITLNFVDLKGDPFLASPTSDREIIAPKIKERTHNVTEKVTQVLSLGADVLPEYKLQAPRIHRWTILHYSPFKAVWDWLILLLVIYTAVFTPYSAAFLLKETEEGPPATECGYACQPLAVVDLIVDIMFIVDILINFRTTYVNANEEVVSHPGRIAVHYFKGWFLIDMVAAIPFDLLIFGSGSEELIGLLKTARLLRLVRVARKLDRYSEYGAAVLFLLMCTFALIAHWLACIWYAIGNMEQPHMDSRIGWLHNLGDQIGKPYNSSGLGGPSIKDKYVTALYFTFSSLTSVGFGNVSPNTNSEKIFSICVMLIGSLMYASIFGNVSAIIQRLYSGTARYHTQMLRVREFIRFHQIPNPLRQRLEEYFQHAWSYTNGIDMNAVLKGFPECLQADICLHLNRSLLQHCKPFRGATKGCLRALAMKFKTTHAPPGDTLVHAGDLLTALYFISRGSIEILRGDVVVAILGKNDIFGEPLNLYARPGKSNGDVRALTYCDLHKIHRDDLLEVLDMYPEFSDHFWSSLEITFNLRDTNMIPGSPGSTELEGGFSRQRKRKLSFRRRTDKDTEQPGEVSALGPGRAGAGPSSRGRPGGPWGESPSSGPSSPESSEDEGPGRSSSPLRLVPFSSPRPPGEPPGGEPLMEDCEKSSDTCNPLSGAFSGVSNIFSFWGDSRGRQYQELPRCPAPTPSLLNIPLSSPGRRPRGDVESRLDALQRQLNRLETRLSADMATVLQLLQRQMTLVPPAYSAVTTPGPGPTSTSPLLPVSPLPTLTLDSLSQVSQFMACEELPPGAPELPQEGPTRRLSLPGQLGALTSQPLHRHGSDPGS
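Also: peak tail current of the secondary pulse compared with the same well before compound.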

| SMILES | hERG current change (%, negative = inhibition) at 10uM |
| --- | --- |
| COc1ccc(C(=O)/C=C/Nc2cc(C)on2)c(OC)c1 | -6.33% |
| O=C(O)C1=CC[C@@H](c2ccc(Cl)cc2)N(S(=O)(=O)c2ccc(Cl)cc2)[C@H]1c1cccc(Cl)c1 | 25.9% |
| COc1ccc(N2C(=O)C3C(c4ccc(OC)cc4O)NC(Cc4ccccc4)(C(=O)O)C3C2=O)cc1 (stereo not drawn) | 19.5% |
| CC1CC(C)CN(CCCNC(=O)CN2C(=O)c3cccnc3Oc3ccc(Cl)cc32)C1 (stereo not drawn) | -30.7% |
| COC(=O)/C=C1\SC(=Nc2ccccc2)NC1=O | 9.64% |
| O=C(NCc1ccco1)c1ccc(COc2ccc(Cl)cc2)cc1 | 0.911% |
| C=C1CCN([C@@H](CC(C)C)C(=O)N2CCCC2)S(=O)(=O)c2ccccc21 | -54.7% |
| CCCN(CC1CC1)C(=O)COC(=O)c1[nH]c(C)c(C(=O)OCC)c1C | -5.5% |
| COCCn1c(SCC(=O)/C=C2\N(C)c3ccccc3C2(C)C)nnc1-c1ccncc1 | -37.4% |
| N#CC1=C(N)Oc2n[nH]c(-c3ccccc3)c2C12C(=O)Nc1ccccc12 (stereo not drawn) | 17.4% |
| O=C(N/N=C/c1cccc([N+](=O)[O-])c1)C1CC(=O)N(c2ccc(Cl)cc2)C1 (stereo not drawn) | -82.1% |
| COc1cc(OC)cc(C(=O)N2CCN(C(=O)c3cccc(F)c3)CC2)c1 | -3.19% |
| Cc1cccc(C(=O)N2CCc3cc(-c4nc(NC(=O)CN5CCCC5)sc4C)ccc32)c1 | -0.886% |
| CCN(C(=O)CN1C(=O)NC(c2ccccc2)(c2ccc(C)c(C)c2)C1=O)C1CCCCC1 (stereo not drawn) | -33.3% |
| O=C(NCc1ccc(F)cc1)C(=O)NCC1OCCN1C(=O)c1ccc(Cl)cc1 (stereo not drawn) | -43.2% |
| CCOC(=O)Cc1csc(NC(=O)c2sc3nc4cc(C)ccc4cc3c2N)n1 | -6.55% |
| Cc1sc2ncnc(N3CCN(CCOc4ccc(Cl)cc4)CC3)c2c1C | -9.02% |
| O=C(c1ccc(Cl)c(S(=O)(=O)N2CCCCCC2)c1)N1CCN(c2ccccn2)CC1 | -63.6% |
| COCCCNC(=O)c1cc2c(-c3ccc(Cl)cc3)nn(C)c2s1 | -3.72% |
| CC1CCN(CCCNC(=O)COc2cc(=O)n(C)c3ccccc23)CC1 | 8.58% |
| CN(C)/C=C/C(=O)c1ncc(C(F)(F)F)cc1Cl | 8.95% |
| O=C(CCN1C(=O)/C(=C\c2cccc(Br)c2)SC1=S)NCCCN1CCOCC1 | -63.4% |
| CCCCN(CCCNC(=O)c1ccc2nc(N3CCOCC3)sc2c1)Cc1ccccc1 | -62% |
| N=c1c2c(ncn1CCCO)Oc1ccc3ccccc3c1C2c1ccccc1 (stereo not drawn) | -53.6% |

| SMILES | hERG current change (%, negative = inhibition) at 10uM |
| --- | --- |
| Cc1cc(C)c([C@@H]2C[C@H]3CN(C4CCCC4)C(=O)[C@]34CCCN24)c(-n2cccn2)c1 | -80.7% |
| C=CCc1cccc2cc(C(=O)OCC)c(=O)oc12 | -42.3% |
| CNc1nc(N)c([N+](=O)[O-])c(NCc2ccccc2)n1 | -1.09% |
| CCCCn1c(N)c(S(=O)(=O)c2ccc(C)cc2)c2nc3ccccc3nc21 | -0.298% |
| Cn1c(CCN2CCOCC2)nc2cc(NC(=O)COc3ccccc3)ccc21 | -15.1% |
| CN(C(=O)c1cc2c(s1)-c1ccccc1S(=O)(=O)C2)c1ccccc1 | -0.0159% |
| O=C(O)/C=C\C(=O)O.OCCN1CCN(CC/C=C2/c3ccccc3CSc3ccccc32)CC1 | -12.2% |
| CCc1c(C)nc(SCC(=O)Nc2cccc(Br)c2)[nH]c1=O | 16.3% |
| CCOc1ccc2[nH]c(=O)c(CN(CCOC)C(=O)N3CCOCC3)cc2c1 | 13.5% |
| O=C(Nc1ccccc1)c1ccc(CN2CCC(Cc3ccccc3)CC2)cc1 | 14.7% |
| CSCCC(NC(=O)COc1ccccc1)C(=O)N(C)Cc1cccc(F)c1 (stereo not drawn) | -37.9% |
| O=C(/C=C/c1ccc(Cl)cc1)Nc1ccc(CN2CCOCC2)cc1 | -28% |
| CN1CCN(C(c2ccc(Cl)cc2)c2cc(Cl)c3cccnc3c2O)CC1 (stereo not drawn) | 7.12% |
| COC(=O)c1[nH]c2ccc(C)cc2c1NC(=O)CN1CCC(C)CC1 | -8.97% |
| Cc1c(CN2CCC(n3nccc3NC(=O)CCc3ccccc3)CC2)cnn1C | 12.6% |
| Cn1c(SCC(=O)N/N=C/C=C\c2ccco2)nc2ccccc21 | -50.6% |
| CN(C)S(=O)(=O)Oc1ccsc1C(=O)Nc1ccc(Cl)cc1 | -33.7% |
| CCC(=O)N(CCC(c1ccccc1)c1ccco1)Cc1cccs1 (stereo not drawn) | -15.9% |
| O=C(NCc1ccc(Cl)cc1)C1CCC(CNc2c(N3CCOCC3)c(=O)c2=O)CC1 (stereo not drawn) | 14.9% |
| O=C(c1cccn2c(=O)c3ccccc3nc12)N1CCN(Cc2ccc3c(c2)OCO3)CC1 | -67.7% |
| O=[N+]([O-])c1ccccc1/C=N/NC1=NS(=O)(=O)c2ccccc21 | -1.94% |
| CC1(C)CC(c2csc(N)n2)CCO1 (stereo not drawn) | 2.95% |
| O=C(N/N=C/c1cc([N+](=O)[O-])ccc1O)Nc1ccccc1 | 18.2% |
| O=C(CCc1nnc2n(Cc3ccc(F)cc3)c(=O)c3ccccc3n12)N1CCN(c2ccccn2)CC1 | -79.2% |

| SMILES | hERG current change (%, negative = inhibition) at 10uM |
| --- | --- |
| CCCCn1c(N)nc2ccccc21.Cl | -8.47% |
| CCCCOC(=O)NC(NCC(O)c1ccccc1)(C(F)(F)F)C(F)(F)F (stereo not drawn) | 6.78% |
| COc1cccc(NC(=O)CSc2nnnn2C(C)C)c1 | 2.64% |
| COc1ccc(C(=O)N2CCOCC2)cc1S(=O)(=O)N1CCC(C)CC1 | -9.4% |
| Cl.NS(=O)(=O)c1ccc(CCNCc2cc(Br)ccc2OCc2ccccc2)cc1 | -71.8% |
| CC(=O)NCCC(=O)Nc1cc(S(=O)(=O)N2CCOCC2)ccc1Oc1ccc(F)cc1 | -30.5% |
| CCOC(=O)c1c(C)n(C)c2c(C)cc(O)c(OC(=O)CC)c12 | 7.65% |
| Cc1ccc(S(=O)(=O)Nc2ccc(Cl)cn2)cc1C | 15% |
| CCOc1ccc(NC(=O)CCN2CCN(S(=O)(=O)c3ccc(OC)cc3)CC2)cc1 | -28.8% |
| O=C(O)C1CCCCC1C(=O)N1CCN(S(=O)(=O)c2ccc(F)cc2)CC1 (stereo not drawn) | 8.47% |
| COc1ccccc1NC(=O)NCC(c1ccco1)N1CCCCC1 (stereo not drawn) | 14.8% |
| O=C(CN1CCN(S(=O)(=O)c2ccc(Br)cc2)CC1)Nc1ccccc1F | -62.5% |
| Cc1ccc(-c2nc3cnccn3c2Nc2ccc3c(c2)OCCO3)o1 | -23.8% |
| Cc1cc(NC(=O)CSc2nc(-c3ccc(Br)cc3)nc3c2c(=O)n(C)c(=O)n3C)no1 | -8.93% |
| O=C(N1CCOCC1)N1CCC(c2nc(-c3ccc(S(=O)(=O)N4CCOCC4)cc3)no2)CC1 | -2.07% |
| CCOC(=O)C1CCCN(Cc2ccccc2OCC)C1 (stereo not drawn) | -2.92% |
| COc1ccc(C)cc1NC(=O)C(Sc1nncn1C)c1ccccc1 (stereo not drawn) | -3.91% |
| Nc1cc(=O)[nH]c(N)n1 | 15.9% |
| COc1ccc(NC(=O)C/C(C)=N/NC(=O)c2ccco2)c([N+](=O)[O-])c1 | -33.9% |
| CSc1nc(N)c(C(=O)Nc2ccc([N+](=O)[O-])cc2)s1 | -12.3% |
| O=C(COc1ccccc1)N1CCN(C(=O)c2ccco2)CC1 | -8.03% |
| CCN(C(=O)c1sc(N)c(C#N)c1C)C1CCCCC1 | 9.21% |
| CC(CCc1ccccc1)NC(=S)NC1CCCCC1 (stereo not drawn) | 12% |
| O=C(Nc1ccc(N2CCN(C(=O)c3ccco3)CC2)cc1)c1ccco1 | 20.7% |

| SMILES | hERG current change (%, negative = inhibition) at 10uM |
| --- | --- |
| COc1ccccc1CNc1ncnc2cc(OC)c(OC)cc12 | -32% |
| Br.CCCCn1c(=N)n(CC(=O)c2ccc(Br)s2)c2ccccc21 | -52.8% |
| Nc1cc(=O)[nH]c(SCC(=O)NC2CCCc3ccccc32)n1 (stereo not drawn) | 0.0692% |
| O=C(Cn1c(N2CCN(c3ccccc3)CC2)nc2ccccc21)c1ccccc1 | -16.1% |
| O=C(/C=C/c1ccc(Cl)cc1Cl)N1CCc2ccccc21 | -1.39% |
| CCN1CC2=C(OC(N)=C(C#N)C2c2ccccc2)/C(=C\c2ccccc2)C1 (stereo not drawn) | -6.02% |
| O=C1N=C(N2CCN(c3ccccc3)CC2)SC1Cc1ccccc1 (stereo not drawn) | -66.4% |
| Clc1cccc(C2Nc3cccc4cccc(c34)N2)c1Cl | 16.2% |
| Cn1nccc1C(=O)N/N=C/c1cccnc1 | -14.8% |
| CCCc1nc(N2CCN(S(=O)(=O)c3ccc(Cl)cc3)CC2)c2c(C)c(C)sc2n1 | -17.1% |
| COC(=O)c1c(NC(=O)COC(=O)C2CCC2)sc(C)c1C | -13.4% |
| CCSc1nnc(NC(=O)c2cccnc2Cl)s1 | 16.3% |
| Cc1ccc2nc3c(cc(C(=O)NCC4CCCO4)c(=N)n3CCCOC(C)C)c(=O)n2c1 (stereo not drawn) | -71.8% |
| Cc1nnc2ccc(N3CCCC3)nn12 | 6.22% |
| CN(CCCNC(=O)CSc1cc(=O)n(C)c2ccc(Cl)cc12)Cc1ccccc1 | -61.2% |
| Cc1ccc2[nH]c3c(NCCCN4CCCC4=O)ncnc3c2c1 | -13.7% |
| CC(=O)Nc1ccc(Nc2c3ccccc3nc3ccccc23)cc1 | -55.7% |
| CCCC(C(=O)OCCN(CC)CC)(c1ccccc1)c1ccccc1.Cl | -53.9% |
| COCCCNC(=O)c1ccc(N(C)S(=O)(=O)c2ccc(OC)cc2)cc1 | -20.6% |
| CCn1c(CCNC(=O)c2ccc(F)cc2)nc2ccccc21 | -33.9% |
| COCc1ccc(CN2CCCC(C(=O)Nc3ccc(-c4cccc(OC)c4)cc3)C2)o1 (stereo not drawn) | -0.711% |
